About 1,300 (0.37%) of roughly 350,000 compounds were called active. Many of the other results were omitted from the sample, so actives are more common in it than they were. Unmarked numbers belong to inactive results.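 The calls were made as follows: active = mean added fluorescence quench of at least 8% versus neutral control, with both replicates also reaching 8%; inconclusive = only one of the mean or replicate conditions met; inactive = mean below 8% and not both replicates reaching 8%.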
Assay: F508del CFTR correction, initial screen, CFBE line, single point (AID 720511);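 also: cells transiently co-express mutant CFTR-F508del with the halide-sensitive YFP; corrector assay measuring rescue of mutant channel to the surface after 24 h compound exposure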
Details: CFBE cells, YFP halide quenching, at 7.58 µM, hits give high values, % fluorescence drop versus neutral controls, stimulated with forskolin plus potentiator P3

SMILES	activity (quench increase)
C[C@@H]1CN([C@@H](C)CO)S(=O)(=O)c2ccc(C#Cc3ccccc3)cc2O[C@@H]1CN(C)C(=O)Nc1ccccc1	3.03%
CC1(C(=O)NCc2ccco2)Cc2c(-c3ccc4c(c3)OCO4)ccnc2O1 (configuration not stated)	8.09% (active)
C[C@H]1CN([C@@H](C)CO)C(=O)c2cccc(NC(=O)Nc3ccc(C(F)(F)F)cc3)c2O[C@H]1CN(C)C(=O)NC1CCCCC1	8.85% (active)
CN(C)CCN1CCN(c2cc(-c3cccc(Cl)c3)nc3ccnn23)CC1	-1.38%
C[C@H](CO)N1C[C@H](C)[C@H](CN(C)C(=O)c2cccnc2)Oc2ncc(C3=CCCC3)cc2C1=O	-0.608%
CC(=O)N(C)C[C@H]1Oc2ncc(C#Cc3ccccn3)cc2C(=O)N([C@H](C)CO)C[C@@H]1C	0.118%
COc1cc(/C=N/NC(=O)c2cc(-c3ccccc3C)nc3ccccc23)cc(OC)c1O	-3.23%
CCCC#Cc1ccc2c(c1)O[C@@H](CN(C)CC1CC1)[C@@H](C)CN([C@H](C)CO)S2(=O)=O	2.53%
Cc1ccc(S(=O)(=O)Nc2ccc3c(c2)C(=O)N([C@@H](C)CO)C[C@@H](C)[C@H](CN(C)C(=O)NC(C)C)OCCCC[C@H](C)O3)cc1	-0.752%
CCS(=O)(=O)N1CCC2(CC1)CN[C@H](CO)c1c2c2ccc(OC)cc2n1C	0.371%
Cc1nnc(NC(=O)CSc2nccn2-c2cccc(C)c2C)s1	8.52% (active)
CCS(=O)(=O)N1CC2(CN(C(=O)c3ccc(F)cc3)[C@H](CO)c3c2c2ccc(OC)cc2n3C)C1	2.9%
Cc1ccc(S(=O)(=O)N[C@H]2CC[C@@H](CC(=O)N3CCc4ccccc4C3)O[C@H]2CO)cc1	-3.27%
Clc1ccc(Nc2ccc3ccccc3n2)cc1	9.55% (active)
COc1ccc(-c2c(C)cc3oc(=O)cc(-c4ccccc4)c3c2C)cc1C=O	0.386%
O=C(NCC[C@H]1CC[C@H](NC(=O)C2CC2)[C@@H](CO)O1)c1ccc(F)cc1	1.43%

SMILES	activity (quench increase)
O=C(N[C@H]1CC[C@H](CCn2cc(-c3ccccc3F)nn2)O[C@@H]1CO)c1ccc2c(c1)OCO2	-1.87%
COc1cccc(-c2cnc3c(NC(C)=O)cc(-c4cccc(NC(C)=O)c4)cn23)c1	-0.356%
CCN(CC)c1ccc(/C=N/NC(=O)c2cnccn2)c(O)c1	19.1% (active)
CCCN(C)C[C@@H]1Oc2ncc(-c3ccccc3F)cc2C(=O)N([C@@H](C)CO)C[C@@H]1C	-1.56%
CCC1CCC2(CC1)NC(=O)N(CC(=O)Nc1ccc(OC)cc1)C2=O (configuration not stated)	4.71%
Cc1cc2oc(=O)cc(-c3ccccc3)c2c(C)c1-c1ccc(OC(F)(F)F)cc1	1.07%
C/C(=N\Nc1ccc(Cl)nn1)c1ccccc1O	-2.03%
COc1ccc(C#Cc2ccc3c(c2)[C@]2(C(=O)N3)[C@H](C(=O)N3CCc4cc(OC)c(OC)cc4C3)[C@H]3C(=O)O[C@H](c4ccccc4)[C@H](c4ccccc4)N3[C@@H]2c2ccc(O)cc2)cc1	-2.79%
CC(C)CC#Cc1cnc2c(c1)C(=O)N([C@@H](C)CO)C[C@H](C)[C@@H](CN(C)S(=O)(=O)c1cn(C)cn1)O2	3.77%
O=C(CN1CCOCC1)Nc1cccc([N+](=O)[O-])c1	-2.49%
C[C@@H]1CN([C@@H](C)CO)S(=O)(=O)c2ccc(C#CCN(C)C)cc2O[C@@H]1CN(C)C(=O)CC1CC1	0.474%
COc1cccc(-c2ccc3c(c2)O[C@@H](CN(C)Cc2ccncc2)[C@H](C)CN([C@H](C)CO)S3(=O)=O)c1	3.64%
Cc1ccc(S(=O)(=O)N2C[C@H](O)COC[C@H]3O[C@H](CC(=O)N[C@H]4CCN(Cc5ccccc5)C4)CC[C@@H]32)cc1	0.736%
COc1ccc(/C=N/N=C2/C(=O)Nc3ccccc32)cc1O	-1.27%
C[C@@H]1CCCCO[C@@H](CN(C)C(=O)Cc2ccccc2)[C@H](C)CN([C@@H](C)CO)C(=O)c2cc(NC(=O)Nc3ccc(F)cc3)ccc2O1	-1.42%
NC(=O)CC(NC(=O)Cc1cccc2ccccc12)c1ccc(NCc2cc(F)ccc2F)c([N+](=O)[O-])c1 (configuration not stated)	0.166%
